Measurements from PubChem BioAssay AID743126 (The Scripps Research Institute Molecular Screening Center, 2013).
Among all 370,000 compounds or so, about 2,100 (0.57%) were called active.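 How the source made its calls: active means inhibition above mean plus 3 SD of compounds lying within the high and low control bounds (cut at about 19% in these data); inactive means the rest.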 For the sample, actives were picked, then their nearest neighbours and some compounds at random.

Each compound was assayed against Group 3 secretory phospholipase A2 (Homo sapiens) (UniProt Q9NZ20) (assay: HGIII-sPLA2 enzyme inhibition – biochemical, QFRET, BODIPY PC-A2 liposome substrate, primary screen (AID 743126;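 further: 0% = median of test compound wells and 100% = no enzyme DMSO wells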)). Settings: QFRET BODIPY PC-A2 liposome hydrolysis, fluorescence; at 12.2 µM; hits give high values.
Group 3 secretory phospholipase A2 (Homo sapiens), sequence (Q9NZ20 whole entry, looked up): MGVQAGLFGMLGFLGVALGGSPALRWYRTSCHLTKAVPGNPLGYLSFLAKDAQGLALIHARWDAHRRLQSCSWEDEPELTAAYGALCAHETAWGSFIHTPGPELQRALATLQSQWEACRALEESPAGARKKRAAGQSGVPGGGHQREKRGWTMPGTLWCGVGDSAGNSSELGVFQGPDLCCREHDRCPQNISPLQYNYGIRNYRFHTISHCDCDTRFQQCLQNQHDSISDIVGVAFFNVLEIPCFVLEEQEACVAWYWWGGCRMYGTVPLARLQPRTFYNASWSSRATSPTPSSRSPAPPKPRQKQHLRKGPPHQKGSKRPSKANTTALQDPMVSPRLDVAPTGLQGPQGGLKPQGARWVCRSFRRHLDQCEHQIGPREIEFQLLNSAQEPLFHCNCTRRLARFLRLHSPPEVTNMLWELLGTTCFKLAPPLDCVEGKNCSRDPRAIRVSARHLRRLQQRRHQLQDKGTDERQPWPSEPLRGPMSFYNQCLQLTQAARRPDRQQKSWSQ

Compound | inhibition
COc1cccc2c(C)c(C(=O)O)[nH]c12 | -1.9% (inactive)
O=C1C(=O)N(Cc2ccc(-c3ccsc3)cc2)c2ccc(OC(F)(F)F)cc21 | 26% (active)
O=C(NCCOc1ccccc1)c1ccccc1F | 8.32% (inactive)
Clc1ccc(-n2c(SC/C=C/c3ccccc3)nnc2-c2ccco2)cc1 | -11.5% (inactive)
Fc1ccc2nc(COCc3nc4ccc(F)cc4[nH]3)[nH]c2c1 | -3% (inactive)
C=CCN1[C@H](CC(C)C)COc2cccc(N3CCCC3)c2S1(=O)=O | 10% (inactive)
CCCCOc1ccc(CSC(=N)N)cc1[N+](=O)[O-] | 34.6% (active)
CC(=O)c1cc(-c2ccc3ccccc3c2)c(=O)n2c1CCC2 | -7.07% (inactive)
O=C(NNC(=S)Nc1ccc(Br)cc1Cl)c1ccco1 | 26.4% (active)
COc1ccc(C(=O)NC(=S)NNC(=O)c2c(-c3ccccc3)noc2C)cc1 | 19.5% (active)
Cc1cccc(N(Cc2ccccc2)C(=O)c2cc(S(=O)(=O)N3CCOCC3)ccc2F)c1 | -1.09% (inactive)
CC(=O)c1ccc(Nc2nc(C(N)c3ccccc3Cl)cs2)cc1 (stereo not given) | -4.25% (inactive)
O=C(COC(=O)c1ccccc1Cl)NC1CCCCCCC1 | 5.22% (inactive)
Cc1cccc(NC(=S)NCc2ccc3[nH]c4c(c3c2)CCCC4)c1 | -9.81% (inactive)
Cc1ccc(C2=CCN(C)C(=O)N2c2ccc(Cl)cc2)cc1 | -5.31% (inactive)
CS(=O)(=O)c1sc(C(=O)NC(=S)Nc2ccc(OC(F)(F)F)cc2)c2c1C=CCC2 | 9.81% (inactive)
O=C(NNC(=S)NC(=O)c1cn(-c2ccccc2)nc1-c1ccccc1)c1ccncc1 | 19.6% (active)
CC1CCN(c2ccc(C(=O)O)cc2NS(=O)(=O)c2ccc(Br)s2)CC1 | -18.5% (inactive)
CCN(CC(=O)NC1CCS(=O)(=O)C1)S(=O)(=O)c1ccccc1 (stereo not given) | 22.4% (active)
O=C(OC12CCCN(C1)/C(=C/c1ccccc1)C2)c1ccco1 (stereo not given) | 4.15% (inactive)
CN(C)C(=S)Nc1ccc(Br)cc1Cl | 1.77% (inactive)
O=C(CSc1nnc(-c2ccccc2)n1Cc1ccco1)Nc1ccccc1-c1ccccc1 | -10.1% (inactive)
CCNC(=S)Nc1ccc(OC(F)(F)F)cc1 | 20.4% (active)

Compound | inhibition
COC(=O)c1ccc2nc(-c3ccccc3)c(Cc3ccc(OC)cc3C)n2c1 | -8.3% (inactive)
CSc1ccccc1NC(=O)CN(C)CC(=O)Nc1ccc(Cl)cc1[N+](=O)[O-] | -3.92% (inactive)
COc1ccc(C2Nc3ccccc3C(=O)N2Cc2cccs2)cc1COc1c(C)cccc1C (stereo not given) | 4.57% (inactive)
O=C1CC[C@@]23CCCN2C(=O)CCC[C@H]3[C@H]1Cc1ccccc1 | 3.91% (inactive)
CC(=O)O[C@@]1(C(C)=O)CCC2[C@H]3C=C(C)C4=CC(=O)CC[C@@]4(C)C3CC[C@]21C (stereo not given in full) | 14% (inactive)
COc1ccc(NC(=O)C2C3C=CC(C3)C2C(=O)NCc2ccccn2)c(OC)c1 (stereo not given) | 20.6% (active)
O=C(NC1CCCCN(Cc2ccc(Cl)cc2)C1=O)c1ccc(Br)cc1 (stereo not given) | 2.5% (inactive)
C=CCN1C(=O)[C@@H](CC(=O)NCC2CCCCC2)[C@]2(C(=O)OC)CCCCC=C12 | -6.71% (inactive)
O=C(CN1CCC(NC(=O)NCc2ccccc2)CC1)Nc1ccc2c(c1)OCCO2 | 4.02% (inactive)
COc1ccc(OCC(=O)NCCc2ccc(S(N)(=O)=O)cc2)cc1 | 0.5% (inactive)
O=C(COC(=O)c1ccccn1)NNC(=O)c1ccc(Br)cc1 | -1.11% (inactive)
O=C(NCCc1c[nH]c2ccccc12)OCc1cn(-c2c(F)cccc2F)nn1 | -62.2% (inactive)
CCOC(=O)C1=C(C)NC2=C(C(=O)CC(C)(C)C2)C1c1ccc2c(c1)OCO2 (stereo not given) | 14.4% (inactive)
Nc1ccc2[nH]c(=S)sc2c1 | 1.91% (inactive)
O=C(CNC(=O)c1ccccc1)OC(C(=O)Nc1cc([N+](=O)[O-])ccc1F)c1ccccc1 (stereo not given) | 10.8% (inactive)
O=C(OC12CCCN(C1)/C(=C/c1cccnc1)C2)C1CCCC1 (stereo not given) | -0.59% (inactive)
COc1ccc2c(c1)CN1CN(CCc3ccccc3)S(=O)(=O)CC21 (stereo not given) | 1.49% (inactive)
C/C(=N\NC(=O)COc1c(C)cccc1C)c1cccs1 | 2.47% (inactive)
COC(=O)C[C@@H]1CC[C@H]2[C@@H](COc3ccc(NS(=O)(=O)CC(F)(F)F)cc3C(=O)N2C)O1 | 6.09% (inactive)
CCCC[C@H](C(=O)N(CC)c1ccccc1)[C@@H](O)c1ccc2ccccc2c1 | -3.7% (inactive)
CCCNC(=O)Nc1ccc2c(c1)C(=O)N(C)[C@H]1CC[C@H](CC(=O)NCC3CCCCC3)O[C@@H]1CO2 | -24.2% (inactive)
CCn1c(SCC(C)=O)nc2sc3c(c2c1=O)CCCC3 | -63% (inactive)
